Results as given in PubChem BioAssay AID1159580 (chemical genetic matrix, 2015).
Several values for one entry are separate records, joined by “and”; a condition that tells them apart may be missing. Equal values may be shown once. Hit rate of the full screen: of about 5,500 compounds, about 2,000 (36%) were called active. Not shown: some 18% with an inconclusive outcome. No stated cut-off is given here; in the data, active means normalized growth mostly below about 0.91 (no sharp cut-off); inconclusive means no clear call, values can overlap the other calls; inactive means mostly above about 0.92. This is one part of the list.

Assay: chemical genetic growth profiling, strain panel (AID 1159580);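 further: tested at 20 µM; growth read once vehicle control cultures reached saturation at 30 °C; 1 = growth at the plate median or of vehicle wells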
Details: S. cerevisiae deletion strains, growth OD

Measured: normalized growth

CC(C)(C)NCC(O)c1cc(O)cc(O)c1 (stereo not drawn)
inactive: locus YAL013W, strain DEP1, stronger effect = lower value 1 | locus YAL021C, strain ccr4, stronger effect = lower value 0.975 | locus YAL026C, strain drs2, stronger effect = lower value 0.979 | locus YAL030W, strain snc1, stronger effect = lower value 0.98 | locus YAL040C, strain CLN3, stronger effect = lower value 0.976 | locus YBL061C, strain skt5, stronger effect = lower value 0.963 | locus YBR009C, strain hhf1, stronger effect = lower value 1.01 | locus YBR021W, strain FUR4, stronger effect = lower value 1 | locus YBR023C, strain chs3, stronger effect = lower value 0.972 | locus YBR171W, strain sec66, stronger effect = lower value 0.986 | locus YBR229C, strain ROT2, stronger effect = lower value 0.996 | locus YBR231C, strain swc5, stronger effect = lower value 0.997 | locus YBR279W, strain paf1, stronger effect = lower value 0.98 | locus YCL011C, strain gbp2, stronger effect = lower value 0.985 | locus YCL016C, strain dcc1, stronger effect = lower value 0.967 | locus YCL029C, strain bik1, stronger effect = lower value 0.987 | locus YCL061C, strain MRC1 (second series), stronger effect = lower value 0.988 | locus YCL069W, strain vba3, stronger effect = lower value 0.988 | locus YCR088W, strain abp1, stronger effect = lower value 0.984 | locus YDL005C, strain med2, stronger effect = lower value 0.959 | locus YDL035C, strain GPR1, stronger effect = lower value 0.994 | locus YDL040C, strain nat1, stronger effect = lower value 0.973 | locus YDL074C, strain BRE1, stronger effect = lower value 1.02 | locus YDL101C, strain DUN1, stronger effect = lower value 0.987 | locus YDL134C, strain PPH21, stronger effect = lower value 1 | locus YDL192W, strain arf1, stronger effect = lower value 0.971 | locus YDR001C, strain nth1, stronger effect = lower value 0.982 | locus YDR069C, strain doa4, stronger effect = lower value 0.993 | locus YDR101C, strain arx1, stronger effect = lower value 0.977 | locus YDR137W, strain rgp1, stronger effect = lower value 0.962 | locus YDR159W, strain sac3, stronger effect = lower value 0.983 | locus YDR162C, strain NBP2, stronger effect = lower value 0.995 | locus YDR195W, strain ref2 0.998 | locus YDR297W, strain sur2, stronger effect = lower value 0.99 | locus YDR318W, strain mcm21, stronger effect = lower value 0.979 | locus YDR334W, strain swr1, stronger effect = lower value 0.964 | locus YDR335W, strain msn5, stronger effect = lower value 0.984 | locus YDR363W, strain ESC2, stronger effect = lower value 0.957 | locus YDR388W, stronger effect = lower value 0.988 | locus YDR392W, strain spt3, stronger effect = lower value 0.883 | locus YDR502C, strain sam2, stronger effect = lower value 0.978 | locus YEL003W, strain gim4, stronger effect = lower value 0.992 | locus YEL037C, strain rad23, stronger effect = lower value 0.972 | locus YEL061C, strain CIN8 (second series), stronger effect = lower value 0.977 | locus YEL061C, strain CIN8, stronger effect = lower value 0.994 | locus YER002W, strain NOP16, stronger effect = lower value 1.01 | locus YER015W, strain faa2, stronger effect = lower value 0.987 | locus YER016W, strain bim1, stronger effect = lower value 0.946 | locus YER110C, stronger effect = lower value 0.97 | locus YER111C, strain swi4, stronger effect = lower value 0.967 | locus YER155C, strain BEM2 (second series), stronger effect = lower value 0.975 | locus YER155C, strain BEM2, stronger effect = lower value 0.991 | locus YER167W, strain BCK2, stronger effect = lower value 0.993 | locus YFR010W, strain ubp6, stronger effect = lower value 0.999 | locus YGL078C, strain dbp3, stronger effect = lower value 0.981 | locus YGL086W, strain mad1, stronger effect = lower value 0.987 | locus YGL167C, strain pmr1, stronger effect = lower value 0.986 | locus YGL173C, strain kem1, stronger effect = lower value 0.971 | locus YGL227W, strain vid30, stronger effect = lower value 0.98 | locus YGL240W, strain doc1, stronger effect = lower value 1.02 | locus YGL248W, strain PDE1, stronger effect = lower value 0.999 | locus YGL253W, strain hxk2, stronger effect = lower value 0.962 | locus YGR078C, strain PAC10, stronger effect = lower value 0.993 | locus YGR135W, strain pre9, stronger effect = lower value 0.982 | locus YGR229C, strain SMI1, stronger effect = lower value 0.972 | locus YGR252W, strain gcn5, stronger effect = lower value 1.15 | locus YHR013C, strain ard1, stronger effect = lower value 0.955 | locus YHR027C, strain rpn1, stronger effect = lower value 0.993 | locus YHR030C, strain SLT2, stronger effect = lower value 0.981 and 0.948 | locus YHR079C, strain IRE1 (second series), stronger effect = lower value 0.981 | locus YHR079C, strain IRE1, stronger effect = lower value 0.974 | locus YHR094C, strain hxt1, stronger effect = lower value 0.975 | locus YHR129C, strain ARP1, stronger effect = lower value 1 | locus YHR142W, strain chs7, stronger effect = lower value 0.973 | locus YHR200W, strain rpn10, stronger effect = lower value 0.987 | locus YIL066C, strain RNR3, stronger effect = lower value 0.994 | locus YIL073C, strain SPO22, stronger effect = lower value 0.938 | locus YIL125W, strain kgd1, stronger effect = lower value 0.958 | locus YIR030C, strain dcg1, stronger effect = lower value 0.992 | locus YJL092W, strain hpr5, stronger effect = lower value 0.99 | locus YJL095W, strain BCK1 (second series), stronger effect = lower value 1 | locus YJL095W, strain BCK1, stronger effect = lower value 1.01 and 0.964 | locus YJL115W, strain asf1, stronger effect = lower value 1 | locus YJL129C, strain trk1, stronger effect = lower value 0.934 | locus YJL134W, strain LCB3, stronger effect = lower value 0.987 | locus YJL154C, strain vps35, stronger effect = lower value 0.974 | locus YJL164C, strain tpk1, stronger effect = lower value 1 | locus YJL166W, strain qcr8, stronger effect = lower value 1.02 | locus YJL168C, strain set2, stronger effect = lower value 0.984 | locus YJL187C, strain SWE1 (second series), stronger effect = lower value 0.976 | locus YJR043C, strain POL32, stronger effect = lower value 1 | locus YJR066W, strain TOR1, stronger effect = lower value 0.916 | locus YJR075W, strain HOC1, stronger effect = lower value 0.98
